Source: PubChem BioAssay
Hits are enriched below; roughly 3.3% of the tested compounds scored in any of these assays.
Rpn11 block: Rpn11 (PSMD14) deubiquitinase inhibitors, primary screen, biochemical, fluorescence polarization, uHTS | 26S proteasome non-ATPase regulatory subunit 14 (Homo sapiens), O00487 | human 26S proteasome, Ub4-pepOG fluorescence polarization; 20S core pre-blocked with epoxomicin | inhibition, % at 20 µM | 0.59% of 360,000 active | AID 588493, 2011;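 active = inhibition at 20 µM, scaled to each plate's controls, above about 33%, limit read from the data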
HNF4A DNA FP: change in binding of human HNF4A to DNA, primary screen, biochemical, fluorescence polarization, FITC-DNA; Hepatocyte nuclear factor 4-alpha (Homo sapiens), P41235; 1 h; activity change, % at 10 µM; 0.3% of 360,000 active; in the data active = activity change above about 30%, passing the limit was not always enough
Target sequence (P41235 whole entry, looked up): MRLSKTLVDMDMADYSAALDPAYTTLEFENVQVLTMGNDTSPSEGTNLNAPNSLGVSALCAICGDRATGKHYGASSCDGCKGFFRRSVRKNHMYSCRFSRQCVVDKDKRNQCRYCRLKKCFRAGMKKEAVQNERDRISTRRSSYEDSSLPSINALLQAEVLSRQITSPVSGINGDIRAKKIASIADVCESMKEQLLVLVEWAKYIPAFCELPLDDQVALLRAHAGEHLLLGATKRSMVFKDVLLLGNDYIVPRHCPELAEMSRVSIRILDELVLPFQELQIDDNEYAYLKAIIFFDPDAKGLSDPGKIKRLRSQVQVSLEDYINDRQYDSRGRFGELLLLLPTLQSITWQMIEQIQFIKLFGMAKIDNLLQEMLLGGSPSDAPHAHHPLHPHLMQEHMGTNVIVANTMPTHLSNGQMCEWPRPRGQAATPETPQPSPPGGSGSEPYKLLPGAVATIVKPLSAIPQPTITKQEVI
TPT1 inh: Candida albicans TPT1 enzyme inhibitors, primary screen, biochemical, fluorescence polarization | tRNA 2'-phosphotransferase TPT1 (Candida albicans SC5314) | recombinant caTPT1, FP RNA substrate dephosphorylation | 0.81% of 300,000 active | inhibition, % at 5 µM | AID 1962, 2009;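 active = inhibition above the mean of all tested compounds plus 3 SD, set per screening campaign, cut at about 24% in these data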
PHOSPHO1 block: PubChem AID 1565; Phosphoethanolamine/phosphocholine phosphatase (Homo sapiens), Q8TCT1; recombinant PHOSPHO1, absorbance phosphatase assay; inhibition, % at 13.3 µM; 1.1% of 290,000 active; in the data active = inhibition above about 60%
CTSL1 counter: Fasciola hepatica cathepsin L1 inhibitors, primary screen, counter-screen for PFM18AAP inhibitor project, biochemical, QFRET, fluorogenic peptide substrate | recombinant F. hepatica cathepsin L1, Z-Leu-Arg-MCA fluorescence | inhibition, % at 5.96 µM | 0.49% of 300,000 active | AID 1906, 2009;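 active = inhibition above the mean of all tested compounds plus 3 SD, set per screening campaign, cut at about 17% in these data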
CendR NRP1 mod: modulators of CendR peptide binding to NRP-1, primary screen, biochemical, fluorescence polarization, uHTS. FAM-RPARPAR peptide binding to NRP-1. 0.85% of 360,000 active. inhibition, % at 25 µM. Neuropilin-1 (Homo sapiens), O14786;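 active = inhibition or corrected inhibition above about 18%, plus a signal ratio from 0.5 to 1.5, limit read from the data, passing the limit was not always enough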
TPT1 inh confirm: Candida albicans TPT1 inhibitors, confirmation, biochemical, fluorescence polarization, triplicate | shares compounds with TPT1 inh | recombinant caTPT1, RNase T1 coupled | inhibition, % at 5 µM | 74% of 2,400 active | AID 2149, 2009;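 active = inhibition above the primary screen limit, the mean inhibition of all tested compounds plus 3 SD, cut at about 25% in these data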
RNase T1 inh: RNase T1 inhibitors, counter-screen for TPT1 inhibitor project, biochemical, fluorescence polarization. shares compounds with TPT1 inh. RNase T1 cleavage, 1536-well. inhibition, % at 5 µM. 83% of 2,400 active;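 active = inhibition above the solvent-only control well mean plus 3 SD, limit set per screening run, cut at about 23% in these data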;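 also: inhibitors block cleavage so intact labeled substrate keeps polarization high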
Target sequence (P00651 whole entry, looked up): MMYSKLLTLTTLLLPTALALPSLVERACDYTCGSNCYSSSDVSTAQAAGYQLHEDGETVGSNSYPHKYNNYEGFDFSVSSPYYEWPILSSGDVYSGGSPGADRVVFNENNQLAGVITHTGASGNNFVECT
A number is an active result.

Screening COc1cc(/C=C(\C#N)c2nc3ccccc3[nH]2)cc(OC)c1O returned HNF4A DNA FP inactive, TPT1 inh 137, PHOSPHO1 block inactive, CTSL1 counter inactive, CendR NRP1 mod inactive, TPT1 inh confirm 133 and RNase T1 inh 124.
For CCCSC1=N/C(=C\c2ccsc2)C(=O)S1 the results were Rpn11 block inactive, HNF4A DNA FP inactive, TPT1 inh inactive, PHOSPHO1 block inactive, CTSL1 counter inactive and CendR NRP1 mod inactive.
`CCN(CC)c1ccc(/C=C(/C#N)C(=O)NCc2ccccc2)o1` gave HNF4A DNA FP inactive, TPT1 inh 188.9, PHOSPHO1 block inactive, CTSL1 counter inactive, CendR NRP1 mod inactive, TPT1 inh confirm 196.5 and RNase T1 inh 180.3.
Cc1ccc(CC(=O)CCc2ccccc2)cc1 was read as Rpn11 block inactive, HNF4A DNA FP inactive, TPT1 inh 33.6, CTSL1 counter inactive, CendR NRP1 mod inactive, TPT1 inh confirm inactive and RNase T1 inh inactive.
CCC(C)n1c(-c2ccco2)nc2nc3ccccc3nc21 (centres undefined) was read as TPT1 inh 27, PHOSPHO1 block inactive, CTSL1 counter inactive, TPT1 inh confirm inactive and RNase T1 inh inactive.
Screening CCOC(=O)C1(C)CCCN(C(=O)c2ccccc2OC(F)(F)F)C1 (centres undefined) returned Rpn11 block inactive, HNF4A DNA FP inactive and CendR NRP1 mod inactive.
`C=CCn1cc(/C=C/c2cc[n+](C)cc2)c2ccccc21` gave HNF4A DNA FP inactive, TPT1 inh 46.0, PHOSPHO1 block inactive, CTSL1 counter inactive, CendR NRP1 mod inactive, TPT1 inh confirm 55.5 and RNase T1 inh 59.2.
For CCN(CC)c1nc(C)c(C(=S)Nc2cc([N+](=O)[O-])ccc2Cl)s1 the results were HNF4A DNA FP 47, TPT1 inh 28, PHOSPHO1 block inactive, CTSL1 counter inactive, CendR NRP1 mod inactive, TPT1 inh confirm 61 and RNase T1 inh 73.
CCN(CC)C(=O)Cn1c(C)c(/C=C/c2cc[n+](C)cc2)c2ccccc21 was read as HNF4A DNA FP inactive, TPT1 inh 108.2, PHOSPHO1 block inactive, CTSL1 counter inactive, CendR NRP1 mod inactive, TPT1 inh confirm 108.2 and RNase T1 inh 106.9.
Screening COc1cc(NCc2ccccc2)c2ncn(C(C)C)c2c1 returned Rpn11 block inactive, HNF4A DNA FP inactive and CendR NRP1 mod inactive.
N#Cc1c(N)n(CCNC(=O)c2cccs2)c2nc3ccccc3nc12 was read as Rpn11 block inactive, HNF4A DNA FP inactive, TPT1 inh 63, PHOSPHO1 block inactive, CTSL1 counter inactive, CendR NRP1 mod inactive, TPT1 inh confirm 45 and RNase T1 inh 59.
Screening COc1cc(N2CCCC2)c(OC)cc1/C=C1/NC(=S)NC1=O returned HNF4A DNA FP inactive, TPT1 inh 130.8, PHOSPHO1 block inactive, CTSL1 counter inactive, CendR NRP1 mod inactive, TPT1 inh confirm 138.4 and RNase T1 inh 128.8.
For CCOc1cc(N(CC)CC)ccc1/C=C(/C#N)c1nc2ccccc2[nH]1 the results were HNF4A DNA FP inactive, TPT1 inh active, PHOSPHO1 block inactive, CTSL1 counter inactive, CendR NRP1 mod inactive, TPT1 inh confirm 183 and RNase T1 inh 166.
Screening CS(=O)(=O)N1CC2CCCN2c2cc(C(F)(F)F)ccc21 (centres undefined) returned Rpn11 block inactive, HNF4A DNA FP inactive, TPT1 inh 27.7, PHOSPHO1 block inactive, CTSL1 counter inactive, CendR NRP1 mod inactive, TPT1 inh confirm inactive and RNase T1 inh inactive.
C#CC(C)(O)C1CC(CC(=O)O)C1(C)C (centres undefined) was read as Rpn11 block inactive, HNF4A DNA FP inactive and CendR NRP1 mod inactive.
For C[C@@H]1CN([C@@H](C)CO)C(=O)c2cc(NC(=O)C3CCCCC3)ccc2O[C@@H](C)CCCCO[C@@H]1CN(C)C(=O)CCCN(C)C the results were Rpn11 block inactive, HNF4A DNA FP inactive and CendR NRP1 mod inactive.
CC(=N)c1c(O)c2ccccc2oc1=O was read as Rpn11 block inactive, HNF4A DNA FP inactive, TPT1 inh 27, PHOSPHO1 block inactive, CTSL1 counter inactive, CendR NRP1 mod inactive, TPT1 inh confirm inactive and RNase T1 inh inactive.
For CC(=O)N1CCN(S(=O)(=O)c2cccc(C(=O)Nc3ccccc3N3CCCCC3)c2)CC1 the results were Rpn11 block inactive, HNF4A DNA FP inactive and CendR NRP1 mod inactive.
`Cc1ccc(NC(=O)COC(=O)c2cccnc2Cl)cc1S(=O)(=O)N1CCOCC1` gave Rpn11 block inactive, HNF4A DNA FP inactive and CendR NRP1 mod inactive.
Screening O=c1cc(O)c2sc(Nc3ccc(F)cc3)nc2[nH]1 returned Rpn11 block inactive, HNF4A DNA FP inactive, TPT1 inh 35.1, PHOSPHO1 block inactive, CTSL1 counter inactive, CendR NRP1 mod inactive, TPT1 inh confirm inactive and RNase T1 inh 28.8.
For COc1ccc(C)cc1S(=O)(=O)N1CCCC(C(=O)N2CCN(c3ccccc3)CC2)C1 (centres undefined) the results were Rpn11 block inactive, HNF4A DNA FP inactive, TPT1 inh inactive, PHOSPHO1 block inactive, CTSL1 counter inactive and CendR NRP1 mod inactive.
`Cc1ccc(S(=O)(=O)CCSc2nc(C)cc(C(F)(F)F)c2C#N)cc1` gave HNF4A DNA FP inactive, TPT1 inh 39.8, PHOSPHO1 block inactive, CTSL1 counter inactive, CendR NRP1 mod inactive, TPT1 inh confirm 57.7 and RNase T1 inh 69.4.
Cc1ccc(-c2n[nH]c(=S)n2-c2ccccc2)cc1 was read as Rpn11 block inactive, HNF4A DNA FP inactive, TPT1 inh inactive, PHOSPHO1 block inactive, CTSL1 counter inactive and CendR NRP1 mod inactive.
Screening CCCc1nc2ccc([N+](=O)[O-])cc2[nH]1 returned Rpn11 block inactive, HNF4A DNA FP inactive, TPT1 inh 28.9, PHOSPHO1 block inactive, CTSL1 counter inactive, CendR NRP1 mod inactive, TPT1 inh confirm inactive and RNase T1 inh inactive.
